High-throughput results (PubChem)
AmpC detergent – qHTS Inhibitors of AmpC Beta-Lactamase (assay with detergent). P00811. AID 485294, 2010. Potency, µM (series often up to 114 µM), for the others: top-dose activity change, negative = inhibition, actives largely listed as inhibitors. AmpC hydrolysis of nitrocefin, absorbance 480 nm, 0.01% Triton. 0.041% of 370,000 active;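 further: potency means the concentration at half of the fitted maximal effect; 0% = no-compound wells and -100% = no-enzyme wells; nearly all actives have a fitted effect of over 25% in size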
Target sequence (P00811 whole entry, looked up): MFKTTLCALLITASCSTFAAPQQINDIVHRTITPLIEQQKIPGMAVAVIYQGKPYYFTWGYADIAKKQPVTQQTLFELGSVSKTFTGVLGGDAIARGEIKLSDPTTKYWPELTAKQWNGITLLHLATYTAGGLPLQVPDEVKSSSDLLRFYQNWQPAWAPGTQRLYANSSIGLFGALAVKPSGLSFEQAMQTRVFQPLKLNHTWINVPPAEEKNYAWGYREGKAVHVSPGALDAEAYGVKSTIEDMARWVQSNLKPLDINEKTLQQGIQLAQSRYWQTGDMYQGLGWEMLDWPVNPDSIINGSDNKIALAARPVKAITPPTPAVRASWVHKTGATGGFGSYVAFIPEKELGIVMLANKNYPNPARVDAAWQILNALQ
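AmpC (5.3 nM in the dispensed reagent) in 20 mM phosphate pH 7.0 with 0.01% (detergent screen) or 0.0001% Triton X-100 was preincubated with compounds for 15 min at room temperature. Nitrocefin was then added from an 800 uM solution, and hydrolysis was followed at 480 nm.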
NS1 inh – qHTS Assay for Inhibitors of Influenza NS1 Protein Function. 0.4% of 270,000 active. AID 2326, 2010. Potency, µM (series often up to 46.1 µM), without a hit: top-dose activity, positive = more growth; calls by dose curve; further: potency means the concentration at half of the fitted maximal effect; actives are rising curves; nearly all actives have a fitted effect of over 50% in size
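A cell-based growth assay was used: compounds that relieve NS1-induced slow growth of budding yeast raise OD600. Assay medium was yeast nitrogen base with ammonium sulphate and -URA supplement, pH 6.0, with 2% galactose.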
Cycloheximide cs – Cycloheximide Counterscreen for Small Molecule Inhibitors of Shiga Toxin. cell reporter, cycloheximide protein synthesis inhibition counterscreen. 12% of 300,000 active. max response, %; in the data active means max response mostly above about 13%, no sharp cut-off; inactive means mostly below about 14%; further: read at 38.3 µM for the half of the compounds with a filed dose; 0% is about no effect
AmpC inh no detg – qHTS Inhibitors of AmpC Beta-Lactamase (assay without detergent); Potency, µM (titrated, usually from 57.1 µM), for inactives: at the highest dose activity change, negative = inhibition, most hits filed as inhibitors; P00811; AmpC nitrocefin hydrolysis, absorbance 480 nm, 0.0001% Triton; AID 485341, 2010; 0.52% of 330,000 active;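 further: potency means the concentration at half of the fitted maximal effect; plate controls were no compound for no effect and no enzyme for full effect; nearly all actives have a fitted effect of over 20% in size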
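AmpC (5.3 nM in the dispensed reagent) in 20 mM phosphate pH 7.0 with 0.01% (detergent screen) or 0.0001% Triton X-100 was preincubated with compounds for 15 min at room temperature. Nitrocefin was then added from an 800 uM solution, and hydrolysis was followed at 480 nm.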
Shiga toxin inh – A qHTS for Small Molecule Inhibitors of Shiga Toxin. Vero cells, Shiga toxin protein synthesis inhibition reporter. inhibition, % at 38.7 µM. 9.2% of 290,000 active. AID 2315, 2010; in the data active means inhibition mostly above about 28%, no sharp cut-off; inactive means mostly below about 43%; further: 0% is about no effect
Active calls of the source: *; ? = inconclusive; nt = no result given. Many of the other results were omitted from the sample, so hits are more common in it than they were. Unless noted, the call rests on the fitted dose curve; in most records, active means well fitted curve in the direction sought with a large enough effect; inconclusive means small, poorly fitted or top-dose-only effect, or another doubt; inactive means no such curve, though single readings can be large; an effect the other way counts as inactive or inconclusive.

SMILES	AmpC detergent	NS1 inh	Cycloheximide cs	AmpC inh no detg	Shiga toxin inh
CCc1nn(C(CC)C(=O)NCc2ccc(OC)c(OC)c2)c(=O)c2cc3oc(C)cc3n12 (stereo not given)	17.3%	nt	nt	nt	nt
CC(C)=NNc1nc(-c2ccc([N+](=O)[O-])cc2)cs1	-0.7%	10.6%	22.0*	-49.0%	18.3*
CCN(CC(=O)NCc1ccc(Cl)cc1)C(=O)c1cc2ccccc2o1	1.5%	8.4%	18.4	79.5%	49.0
COC(=O)Cc1csc(Nc2ccccc2Cl)n1	?	-43.7%	35.8*	-22.1%	51.7*
Cc1nc2cc(N3CCN(C)CC3)c(NC(=O)Cc3ccccc3)cc2c(=O)n1Cc1ccccc1	4.5%	-0.6%	89.5*	176.9%	55.1*
CC(C)c1ccc(NC(=O)c2ccccc2NC(=O)C2CCCCC2C(=O)O)cc1 (stereo not given)	-16.2%	17.1%	39.1*	-20.9%	60.2*
O=c1c(Cl)c(NCCCO)cnn1-c1nc2ccccc2[nH]1	5.5%	-210.8%	83.9*	-3.4%	137.5*
COCC(C)NC(=O)/C=C/c1ccc(OC)cc1 (stereo not given)	-2.4%	3.7%	18.9*	-6.4%	36.2
CCCOC(=O)c1ccc(NC(=O)c2ccccc2OC)cc1	?	nt	26.2*	-5.6%	86.1*
N#Cc1c(/N=C/c2ccco2)sc2c1CCC2	-3.0%	2.2%	-1.2	-14.6%	8.5
CC(/C=C/c1ccccc1)=N\NC(=O)CSc1ccccn1	-7.9%	-16.7%	0.2	-5.0%	13.8
CCOC(=O)N1CCN(Cc2nc3cc(NC(=O)c4ccc(OC)cc4)ccc3n2C(C)C)CC1	10.7%	nt	nt	nt	nt
Cc1cc(C)c(NC(=O)c2cccc3c2C(=O)N(C2CCCCC2)C3)c(C)c1	-8.5%	11.7%	-7.9	-11.0%	-5.2
C=CCN(CC=C)CCOc1ccc2ccccc2c1	-1.0%	4.7%	20.5*	-8.5%	37.3
Cn1c(=NC(=O)c2ccco2)sc2ccccc21	-2.0%	-43.0%	31.8*	-6.9%	53.5*
CCOC(=O)Cc1ccc(NC(=O)NCc2ccc3c(c2)CCN3C(=O)CC)cc1	30.7%	nt	nt	nt	nt
O=C(c1cccc([N+](=O)[O-])c1)N1CCN(CCc2ccncc2)CC1	0.1%	nt	nt	nt	nt
CCc1cccc(NC(=O)C2CCCN(c3cnccn3)C2)c1 (stereo not given)	-14.4%	-13.1%	10.9	5.9%	13.8
Oc1ccc2ccccc2c1/C=N/Nc1ccccc1	?	-3.9%	3.4	-59.0%	2.8
CCN(CC)S(=O)(=O)c1ccc(C(=O)N2CC(=O)Nc3ccc(F)cc3C2c2ccccc2)cc1 (stereo not given)	8.4%	nt	nt	nt	nt
CCOC(=O)N1CCN(Cc2nc(N)nc(Nc3ccc(Cl)cc3)n2)CC1	-2.8%	0.5%	14.0*	23.1%	40.0
O=C(Nc1ccc(F)cc1)NC1CCCCCCC1	-13.4%	-22.0%	61.4*	-44.9%	108.1*
CCOC(=O)c1c(C)[nH]c(C)c1S(=O)(=O)N1CCC(C(=O)NCc2ccc(OC)cc2)CC1	3.4%	nt	nt	nt	nt
CC(C)Cn1c(/C=C/c2ccccc2)nc2ccccc21	-3.8%	-38.8%	39.4*	-16.8%	59.1*
CCCCC(=O)N/N=C(C)/C=C/c1ccccc1F	4.5%	nt	29.0*	-5.0%	62.9*
SMILES	AmpC detergent	NS1 inh	Cycloheximide cs	AmpC inh no detg	Shiga toxin inh
O=C(CSC1=NNC(c2ccccn2)S1)Nc1ccccc1 (stereo not given)	0.3%	-110.5%	21.8*	-49.9%	36.3
CN(c1ccccc1)c1ccc(/C=N/NC(=O)CC#N)cc1	3.8%	?	28.5*	1.4%	58.1*
CCOc1ccc(-c2cn(-c3cccc(SC)c3)c(=O)[nH]2)cc1	-12.7%	-2.2%	-1.6	35.5µM*	47.3
Cc1ccc(-c2nc3ccccc3n2C)o1	?	-119.5%	57.4*	-15.9%	73.9*
CC(=Nc1ccc(C)c(C)c1)C1=C(O)CSC1=O	-16.1%	-25.5%	23.3*	-26.8%	44.8
Cc1c(Cl)cccc1-n1nnc(-c2nc(-c3ccc4c(c3)OCO4)no2)c1C	2.0%	nt	nt	nt	nt
Cc1ccc(Cl)cc1Nc1nc2ccccc2c2nncn12	10.9%	nt	nt	nt	nt
CCOC(=O)N1CCN(C(=O)CSCc2ccccc2C)CC1	-0.4%	-4.2%	36.7*	40.9%	59.9*
COc1ccc(-c2cc(C(C)=O)c(C)n2CCC(=O)Nc2ccc(C)c(Cl)c2)cc1	7.0%	nt	nt	nt	nt
O=C(c1ccccc1C(=O)N(c1ccccc1)c1ccccc1)N1CCCCC1	0.6%	-4.9%	-4.0	30.6%	-5.1
COc1ccc(C(=O)Nc2cc(C(=O)c3ccccc3)c(C)oc2=O)cc1	-0.5%	-222.3%	10.5	-49.8%	29.4
CCOC(=O)C1(CC2CCCCO2)CCN(Cc2nc(C(C)C)cs2)CC1 (stereo not given)	-2.1%	2.6%	2.2	-4.7%	-8.4
O=C1NCCN(Cc2ccoc2)C1CC(=O)N(Cc1ccccc1)CC1CCC1 (stereo not given)	4.2%	1.8%	13.1*	55.8%	34.1
Cc1ccccc1-c1ccccc1CN1[C@@H](C(C)C)COCCS1(=O)=O	nt	nt	nt	31.2%	nt
CCOc1ccc2c(c1)nc(C)n2C	-1.9%	0.7%	6.6	-0.9%	18.0
COc1ccccc1N=Nc1nc(-c2ccccc2)c(-c2ccccc2)[nH]1	-7.2%	-7.8%	11.9*	?	-1.5
CC(=O)c1c(C)oc2ccc(N(C(=O)c3ccncc3)S(=O)(=O)c3ccc(C)cc3C)cc12	1.6%	nt	nt	nt	nt
COc1ccc(CCNCc2ccc3c(c2)n(C)c(=O)n3C)cc1OC	-6.3%	nt	nt	nt	nt
O=C(Nc1ccc(C(=O)Oc2ccccc2)c(O)c1)c1ccccc1	14.8%	nt	27.7*	-44.6%	81.8*
Cc1cc(C)nc(Nc2ccc(N3CCCC3)cc2)n1	?	-5.2%	30.3*	-33.0%	90.3*
O=C(c1cc(-c2ccc(F)cc2)on1)N1CCCCCC1	?	4.5%	46.2*	8.2%	114.8*
O=C(c1sc2ccccc2c1Cl)N1CCC2(CC1)OCCO2	0.6%	-3.3%	11.5*	27.5%	17.4
O=C(Nc1ccccn1)c1cccc(S(=O)(=O)N2CCc3ccccc3C2)c1	?	nt	nt	-11.1%	nt
COc1ccc(N=Nc2nc(-c3ccccc3)c(-c3ccccc3)[nH]2)cc1	-10.3%	11.0%	-3.3	-36.8%	-2.9
O=C(Nc1cccc(Cl)c1)c1ccccc1NC(=O)C1CCCCC1C(=O)O (stereo not given)	?	4.0%	20.8*	-26.9%	26.9
SMILES	AmpC detergent	NS1 inh	Cycloheximide cs	AmpC inh no detg	Shiga toxin inh
O=C(CSc1cccc[n+]1[O-])Nc1ccc2c(c1)OCCO2	1.2%	0.3%	15.8*	-23.4%	25.1
O=S(=O)(c1ccccc1)N1N=C(c2cccs2)CC1c1cccc(O)c1 (stereo not given)	1.2%	5.6%	-1.8	-58.6%	-8.5
Cc1ccc(NC(=O)C(C)OC(=O)Cn2[nH]c(=O)c3ccccc3c2=O)cc1 (stereo not given)	-13.8%	nt	nt	-20.8%	nt
O=C1c2cccc3c(Nc4ccccc4Cl)c([N+](=O)[O-])cc(c23)C(=O)N1CCO	-3.9%	-19.4%	3.3	98.3%	11.2
CC(C)C(=O)N1CCN(c2ccccc2NC(=O)c2ccc([N+](=O)[O-])o2)CC1	-1.2%	-8.7%	26.7*	21.5%	49.7*
COc1cc(C2SCCS2)cc(Br)c1Oc1ncccc1[N+](=O)[O-]	-0.4%	4.1%	1.7	-35.6%	-7.7
